This is part of a sample that, as a whole, favours compounds with a hit. Of some 79,000 tested, about 15% had one in any assay. Unmarked numbers belong to inactive results. Calls of active or inactive are those of the source. Rule as the data show it: active = growth inhibition above about 70%; inactive = the rest. Where a SMILES comes first, the peptide text is derived from it. Bridges are numbered along the chain shown (N, C = ends). The star is where a group is joined. Cbz = O=C(OCc1ccccc1)*; OBn = c1ccc(CO*)cc1
Legend:
[1] = NCI Yeast Anticancer Drug Screen. Data for the rad50 strain (AID 155);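 also: 0% = growth of vehicle-only cultures of the same strain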; conditions: S. cerevisiae rad50 strain growth inhibition; at 50.0 µM; hits give high values
Summary of the method: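 Inhibition values express reduced yeast growth in compound-treated cultures relative to vehicle-treated controls.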

[2] = NCI Yeast Anticancer Drug Screen. Data for the mec2-1 strain (AID 157); conditions: S. cerevisiae mec2-1 strain, at 50.0 µM, hits give high values
Summary of the method: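 Using mec2-1 yeast: add compound, measure growth, express inhibition versus vehicle-treated cultures.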

[3] = NCI Yeast Anticancer Drug Screen. Data for the sgs1 mgt1 strain (AID 161);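 also: 0% = growth of cultures given vehicle only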; conditions: S. cerevisiae sgs1 mgt1 strain, at 50.0 µM, hits give high values
Summary of the method: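 Growth of a repair-deficient yeast mutant was monitored after compound treatment and expressed as inhibition relative to vehicle-treated cultures.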

[4] = NCI Yeast Anticancer Drug Screen. Data for the cln2 rad14 strain (AID 165);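 also: 0% = growth equal to vehicle treated cultures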; conditions: S. cerevisiae cln2 rad14 strain, at 50.0 µM, hits give high values
Summary of the method: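 Yeast strain cln2 rad14, bearing defects in cell cycle control and DNA repair, serves as the test system; values reflect growth inhibition compared with vehicle.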

[5] = NCI Yeast Anticancer Drug Screen. Data for the bub3 strain (AID 167); conditions: S. cerevisiae bub3 mutant strain, at 50.0 µM, hits give high values
Summary of the method: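 Steps: expose the mutant yeast strain to compound; grow alongside vehicle-treated cultures; measure growth; express inhibition against the vehicle cultures.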

[6] = NCI Yeast Anticancer Drug Screen. Data for the mlh1 rad18 strain (AID 175); conditions: S. cerevisiae mlh1 rad18 strain growth inhibition; at 50.0 µM; hits give high values
Summary of the method: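 Steps: expose repair-defective yeast to compound; measure growth; express inhibition against vehicle-treated controls.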

Row | Structure (SMILES) | growth inhibition [1] | growth inhibition [2] | growth inhibition [3] | growth inhibition [4] | growth inhibition [5] | growth inhibition [6]
1 | OCC1C2C=CC1CC2 (centres undefined) | -1.4% | -1.8% | 15.2% | -0.85% | 11.7% | -2.7%
2 | COc1ccc(C(=O)N/N=C/c2ccccc2OC)cc1 | -3.1% | 31% | 25.4% | -10.6% | 27.9% | 32%
3 | Cc1ccc(CO)cc1 | 13.9% | -6.7% | 21.9% | -5.6% | -2.05% | 21.7%
4 | O=C1c2ccccc2C(=O)c2c1nnn2-c1ccccc1 | 41.7% | 5.95% | 21.2% | -4.45% | 17.2% | -2.15%
5 | O=[N+]([O-])c1ccc(S(=O)(=O)N/N=C/c2cccc3ccccc23)cc1 | 6.6% | -1.25% | 17.1% | -15.8% | -0.3% | 19.8%
6 | O=S(=O)(c1ccccc1)C1(Sc2ccccc2)CC(Br)[C@@H](Br)C1 (some centres undefined) | 21.9% | 7.3% | 25.5% | 8% | -6.65% | -5.55%
7 | COCCNc1ccc([N+](=O)[O-])cc1[N+](=O)[O-] | 1.85% | -1.85% | -3.75% | -26.9% | -8.65% | 7.1%
8 | C1=CC2=CC=CC3c4nc5ccc6ccccc6c5nc4C(=C1)C23 (centres undefined) | 11.4% | -9.3% | -0.9% | 4.25% | -2.55% | 8.75%
9 | CC1(C)CS(=O)(=O)CC(C)(C)C(=N/N)/C1=N\N | 20.1% | 26.9% | -13.2% | 5.8% | -6.95% | -18.2%
10 | O=C(Nc1ccc(Cl)cc1[N+](=O)[O-])Oc1ccc(-c2ccccc2)cc1Cl | 99.5% (active) | 99.7% (active) | 99.7% (active) | 99% (active) | 99.4% (active) | 99.7% (active)
11 | COc1ccc(C#CC(=O)O)c(OC)c1 | -3.15% | -2.1% | 22.9% | -30.6% | -5.45% | -9%
12 | Cc1cc(S(=O)(=O)Nc2nc(N)nc(N3CCCCC3)n2)c(S)cc1Cl | -0.3% | -11.7% | -13% | -7.15% | -5.2% | 5.35%
13 | O=C(CCN1CCC2CCC(C2)C1)c1ccc(Cl)cc1 (centres undefined) | 17.3% | 3.35% | 46.5% | -4% | 21.3% | -7.3%
14 | COC(=O)c1ccccc1C1CN=NC12Cc1c(C)cccc1C2=O (centres undefined) | -2.25% | 6% | -5% | -7.1% | 13.8% | -13.7%
15 | CC(=O)OCCNc1ccccc1 | -5.05% | 0.2% | 10.2% | -5% | -2.75% | 20.3%
16 | O=C(O)C(C(=O)O)C1CCCCC1 | -14.6% | -20.6% | -20.6% | -0.95% | -6.5% | -15.8%
17 | COc1cc([N+](=O)[O-])c2ncccc2c1 | -15.9% | -16% | -7.6% | 6.9% | -3.1% | 18.1%
18 | NC(=O)Oc1cccc(OC(N)=O)c1 | 8.95% | -6.25% | 13.9% | 3.8% | 18.8% | 13.6%
19 | CC1=NC(=Cc2ccccc2O)C(=O)N1n1c(-c2ccccc2)nc2ccccc2c1=O | 22.4% | 17.7% | 51.5% | 16.6% | 42.5% | 44.5%
20 | NC(=S)N/N=C/c1cc([N+](=O)[O-])ccc1O | 1.95% | -3.4% | 25.9% | 51% | 8.5% | -87.9%

Row | Structure (SMILES) | growth inhibition [1] | growth inhibition [2] | growth inhibition [3] | growth inhibition [4] | growth inhibition [5] | growth inhibition [6]
21 | COC1/C=C/OC2(C)Oc3c(C)c(O)c4c(O)c(c(/C=N/N5CCN(Cc6cccc(C(F)(F)F)c6)CC5)c(O)c4c3C2=O)NC(=O)C(C)=C/C=C/C(C)C(O)C(C)C(O)C(C)C(OC(C)=O)C1C (centres undefined) | 11.7% | 30.7% | 35.3% | 27.2% | 11.8% | 43.1%
22 | COC(=O)C12CCC(C(=O)OC)(CC1)n1c(=O)n(-c3ccccc3)c(=O)n12 | -4.8% | -5.15% | -7.7% | -16.8% | -1.85% | -7.15%
23 | CN(C)c1nc(Cl)nc2c1ncn2-c1ccccc1 | 9.85% | -23.2% | 3.1% | -10.7% | -31.4% | -5.1%
24 | COC(=O)C1CCC(=O)NCCCCC(NC(=O)C(CC(=O)OCc2ccccc2)NC(=O)OCc2ccccc2)C(=O)N1 (stereo not drawn) (Cbz-Asp(OBn)-Lys-Glu-OMe; lactam 2-3; configuration not given here) | -2% | 3.95% | 23.3% | 11.8% | 28.4% | -23.7%
25 | N#Cc1cc([N+](=O)[O-])ccc1NC(=O)C(=O)C(C(=O)c1ccc2ccccc2c1)C1OCc2ccccc21 (centres undefined) | 11.1% | -6.4% | -2.85% | 36.1% | -8.5% | -9.95%
26 | Cc1c(O)ccc2c(O)c(NC(=O)c3ccc4c(c3)CCC(C)(C)O4)c(=O)oc12 | 4.95% | -22.9% | 7.95% | -95.5% | -21.5% | 21.1%
27 | CN(C)c1ccc(/[N+]([O-])=C/c2cccc3ccccc23)cc1 | 3.05% | 22.6% | 15.2% | -51.9% | 60.3% | 38.4%
28 | CC(=O)OC1OC(C)C(OC(=O)c2ccccc2)C1OC(C)=O (centres undefined) | 21.1% | -3.15% | 2.3% | -1.25% | 6.25% | 33.6%
29 | O=C1NC(=S)N/C1=C/c1ccc2c(c1)CCC2 | 13.9% | -20.2% | 20.6% | 12.4% | 31.8% | 12.7%
30 | Cc1cccc(NC(=O)c2ccc(Cl)cc2Cl)n1 (tested in a mixture with another compound) | -2.95% | -7.05% | 3.45% | -25.6% | 4.05% | 20.9%
31 | Cc1ccc(C)c2c1C1CCCCC3(OCCCO3)C21O (centres undefined) | -4.2% | -6.3% | -44.2% | -6.9% | -24.2% | -0.85%
32 | CCCCCCSc1nc2c([nH]1)c(=O)n(C)c(=S)n2C | 2.5% | -3.1% | 1.35% | 1.5% | 13.9% | 19.1%
33 | CCOC(=O)Nc1cc([N+](C)(C)C)ccc1OCCOc1ccc([N+](C)(C)C)cc1 | -0.4% | 5.35% | -8.4% | -8.8% | -1.65% | 28.6%
34 | CCOC(=O)c1nc(SC)sc1NC(=O)c1ccc([N+](=O)[O-])cc1 | -11% | -24.8% | -30.8% | 27.1% | -14.7% | -21.6%
35 | NCCNCC(O)CO (centres undefined) | -2.4% | -18.6% | -21.4% | -9.5% | 3.9% | 6.15%
36 | O=C(/C=C/c1ccc(Cl)c(Cl)c1)c1ccc2ccccc2c1 | 28.2% | 1.95% | -3.7% | -8.6% | 11.2% | 20.2%
37 | CNC1=C(Sc2ccc(Cl)cc2)C(=O)c2ccccc2C1=O | -0.4% | 19.4% | 1.45% | 3.25% | 2.75% | 0.35%
38 | CCOc1ccc(OCC)c(C(=O)CCC(=O)Nc2ccc(Br)cc2)c1 | -8.9% | -2.9% | -8.3% | -12.8% | 1.45% | -6.75%
39 | O=C(CCC(=O)Nc1cccc(Cl)c1)CC(=O)c1ccc(F)cc1 | -11.2% | -1.8% | 6.3% | -23.9% | -0.85% | -4.85%

— PubChem BioAssay (NCI)
